Most compounds without a hit are left out; they make up all but 6.5% or so of the library.
Vaccinia Venus = inhibitors of vaccinia virus (Venus reporter). Potency, µM (top dose mostly 36.5 µM), for inactives: at the highest dose activity change, negative = inhibition, hits mostly inhibitors. Vaccinia virus Venus reporter expression, fluorescence. hit rate 0.46% among 330,000. AID 720580; calls by dose curve; tested in A549 cells; further: potency means the concentration at half of the fitted maximal effect; nearly all actives have a fitted effect of over 30% in size
HCMV inh = human cytomegalovirus inhibition | activity change, negative = inhibition, % at 57.5 µM | HFF cells, HCMV-luciferase reporter, 72 h; stronger effect = lower value | hit rate 4.5% among 410,000 | AID 1259415; in the data active means activity change below about -60%; inconclusive means no clear call, values can overlap the other calls; inactive means above about -39%
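Human foreskin fibroblasts infected with luciferase-reporter HCMV at MOI 1 PFU/cell, compounds at two doses. Luciferase measured 72 h post infection; normalized to buffer-only basal and Salinomycin (10uM) controls.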
VACV mCherry inh = vaccinia inhibition (mCherry reporter) | Vaccinia virus mCherry reporter infection, fluorescence | Potency, µM (titrated, usually from 36.5 µM), inactives show at the highest dose activity change, negative = inhibition, usual class: inhibitors | hit rate 0.63% among 310,000; calls by dose curve; tested in A549 cells; further: potency means the concentration at half of the fitted maximal effect; nearly all actives have a fitted effect of over 35% in size
LASV entry inh = inhibitors of Lassa virus binding or cell entry. Lassa virus pseudotype entry inhibition, cell reporter. Potency, µM (highest dose often 37.9 µM), for inactives: at the top dose activity change, negative = inhibition, most hits filed as inhibitors. hit rate 1.2% among 300,000. AID 540256; calls by dose curve; tested in HEK293 cells; further: potency means the concentration at half of the fitted maximal effect; nearly all actives have a fitted effect of over 50% in size
FMDV inh = blocks foot and mouth disease virus; FMDV antiviral cell-based qHTS; Potency, µM (series often up to 57.9 µM), for the others: top-dose activity change, negative = inhibition, usual class: inhibitors; hit rate 1.2% among 410,000; calls by dose curve; tested in HEK293T cells; further: read-out not given here; potency means the concentration at half of the fitted maximal effect; nearly all actives have a fitted effect of over 45% in size
MARV entry inh = Marburg virus entry inhibition. Marburg virus pseudotyped entry inhibition, cell reporter. Potency, µM (series often up to 37.8 µM), inactives show at the highest dose activity change, negative = inhibition, hits mostly inhibitors. hit rate 1.8% among 300,000; calls by dose curve; tested in HEK293 cells; further: potency means the concentration at half of the fitted maximal effect
The depositor's hits bear a star; i = inactive; ? = inconclusive; . = no result given; ! = a repeat was not active; [ ] = dose if it differs, or a comment. On the % scale 0 is the no-effect control and ±100 the full control effect.

SMILES	Vaccinia Venus	HCMV inh	VACV mCherry inh	LASV entry inh	FMDV inh	MARV entry inh
C=CCNc1oc(-c2cccc(Cl)c2)nc1C#N	.	32	.	.	35%	.
Cn1c(SCC(=O)N2CCOCC2)ncc(C(=O)Nc2ccc(F)cc2)c1=O	-7%	0	i	-2%[46.1 µM]	-12%	.
O=C(c1ccccc1)c1ccc(OCC(O)CNC2CCCc3ccccc32)cc1 (stereo unspecified)	-19%	-2	-9%	-14%	-23%	?
Cc1ccc(-n2nc3c(=O)n(C(C)C(=O)NCc4ccc(OC(C)C)cc4)nc(C)c3c2C)cc1 (stereo unspecified)	-22%[7.34 µM]	-77*	-16%[7.34 µM]	?	0%	.
Cc1cc(C)cc(OCC(=O)NNC(=O)c2ccccn2)c1	.	-97*	.	.	-12%	.
Cc1nc(N=Nc2cc(S(=O)(=O)O)c3cc([N+](=O)[O-])cc(S(=O)(=O)O)c3c2)c(COP(=O)(O)O)c(C=O)c1O	-11%	.	-2%	?	-23%	20µM*
Cc1ccc(-n2nnnc2-c2cnc(-c3cccnc3)nc2C(F)(F)F)cc1	.	?	.	?	22µM*	-37%
CCc1noc(C)c1C(=O)Nc1ccc(C)c(S(=O)(=O)N2CCCCCC2)c1	-21%	-38	-8%	-28%	28µM*	?
CC(C)CC(NC(=O)OCc1ccccc1)C(=O)NC(Cc1c[nH]c2ccccc12)C(=O)O (stereo unspecified)	4%	.	-6%	.	-24%	.
COc1cccc(-c2cn3c(n2)sc2cc(C(=O)NCc4cccs4)ccc23)c1	-13%	.	-18%	0%[46.1 µM]	5%	.
NC(=S)N/N=C1\CCOc2ccc(Cl)cc21	.	-104*	.	.	-18%	.
O=C(O)CC(NS(=O)(=O)c1ccc(Cl)s1)c1ccccc1 (stereo unspecified)	-13%	12	-13%	?	3%	.
Cc1c(C(=O)Nc2ccc(Cc3ccncc3)cc2)cccc1[N+](=O)[O-]	-21%	-79*	-11%	1%	-2%	?
Cc1cc(SCc2ccc(F)cc2)nc(=O)[nH]1	.	-4	.	.	1%	.
Cc1ccc(C(=O)NCCc2nnc3n2CCN(Cc2ccc4ccccc4c2)CC3)c(C)c1	-16%	.	i	.	-12%	.
Cc1cc(C)c2c(NC(=O)CCl)nn(C)c2n1	?	-110*	4.5µM*	?	?	?
CCN(CC)S(=O)(=O)c1ccc(N/N=C(\C)c2ccncc2)nc1	8%	13	-9%	2%[46.1 µM]	-1%	?
CCOC(=O)c1sc(NC(=O)c2cc(-c3ccccc3)nc3ccccc23)c(C#N)c1C	-21%	-95*	-4%	-27%	?	?
Cc1ccc(SCCC(=O)NCCSCc2ccco2)cc1	-16%	-100*	-11%	14%[46.1 µM]	-5%	-25%[46.1 µM]
COc1ccc(C[C@@H]2C(=O)N[C@H](C)C(=O)N(C)[C@@H]3Cc4ccc(cc4)Oc4cc(ccc4O)C[C@H](C(=O)N[C@@H](C)C(=O)N[C@H](C)C(=O)N2C)N(C)C3=O)cc1	0.28µM*	.	158µM*	.	.	.
COc1ccccc1OCC(=O)NNC(=O)Nc1ccc(Cl)cc1	-26%	-64*	-18%	?	-12%	?
Cc1cc2nccc(-c3ccc(OCCCF)cc3)n2n1	.	-61*	.	.	-16%	.
Cc1coc2c1C(=O)C(=O)c1c-2ccc2c1CCCC2(C)C	11µM*!	?	10µM*!	.	-20%	.
Cc1onc(C(=O)N2CCC(Cc3ccccc3)CC2)c1[N+](=O)[O-]	.	-91*	.	.	-14%	.
O=C(O)Cn1c(C(=O)Nc2nc(-c3ccccc3Cl)cs2)cc2ccccc21	.	36	.	.	31%	.
SMILES	Vaccinia Venus	HCMV inh	VACV mCherry inh	LASV entry inh	FMDV inh	MARV entry inh
CCCN1C(=O)c2ccccc2NC1c1ccc(OC)cc1O (stereo unspecified)	-14%	-91*	.	1.6µM*	?	?
Cc1cc(N(CCCl)CCCl)ccc1C=Cc1ccncn1	45%	?	?	?	-27%	4µM*
O=[N+]([O-])c1ccc(-c2nc(-c3ccc(F)cc3)c(-c3ccncc3)[nH]2)cc1	.	.	.	?	.	8.2µM*
COc1cc(/C=C2\SC(N)=NC2=O)ccc1O	?	-75*	-17%	-2%[46.1 µM]	14%	?
Cn1c(N)c(C(=O)CCl)c(=O)n(Cc2ccccc2)c1=O	?	-22	-31%	-1%	28µM*	4%
Fc1cc(F)cc(NC(=S)Nc2ccccc2N2CCOCC2)c1	-9%	-62*	-19%	-9%[46.1 µM]	-26%	?
O=C(O)c1cccc(N/N=C/c2cc(Br)cc(Br)c2O)c1	-12%	62	i	12%	21%	26%
COc1cc(CCC(=O)Nc2cccc(C(F)(F)F)c2)cc(OC)c1OC	-11%	-28	-19%	9%	0%	?
O=C(Cc1nc2ccccc2[nH]1)N1CCC(n2c(C3CCC3)nc3cccnc32)CC1	0%	.	i	.	32%	.
CCCNC(=O)OC[C@@H]1O[C@H](CCO/N=C\C[C@H]2C=C[C@H](OC(C)=O)[C@@H](COC(C)=O)O2)C=C[C@@H]1Oc1ccc(OC)cc1	.	.	.	.	.	6%[14.2 µM]
COc1ccccc1C(=O)N1c2ccccc2C(C)(c2ccc(Cl)cc2)CC1(C)C (stereo unspecified)	-25%	-72*	-26%	?	?	.
CC(C)=CCCC(C)=CCN1C(=O)[C@]2(O[C@H](COc3ccccc3)CC3=CCCC32)c2c(Br)cccc21 (stereo partly specified)	.	.	.	.	.	-3%[14.2 µM]
O=[N+]([O-])c1ccc(N(CC(O)CN2CCCCC2)S(=O)(=O)c2ccccc2)cc1 (stereo unspecified)	5%	-64*	-11%	-3%[46.1 µM]	-1%	-14%[46.1 µM]
OCCN1CCN(CC/C=C2/c3ccccc3CSc3ccccc32)CC1	.	-22	.	.	-16%	.
COc1ccc(Cl)cc1N(CC(=O)NC(C)(C)C)S(=O)(=O)c1ccc(C)c([N+](=O)[O-])c1	-16%	-76*	-7%	8%	-11%	?
O=C(c1ccc(S(=O)(=O)Cc2cc(F)ccc2F)c([N+](=O)[O-])c1)N1CCCC1	-9%	-75*	-26%	7%	0%	?
COc1ccc(NC(=O)N2CCCC3(CCN(C(=O)c4cccn4C)CC3)C2)cc1	.	.	.	.	7%	.
CC(C)COc1ccc(C(=O)Nc2sc3c(c2C(=O)O)CC(C)(C)OC3)cc1	-22%	?	?	?	-10%	1.3µM*
CC1CC(C)CN(c2oc(-c3ccc(OCc4ccccc4Cl)cc3)nc2C#N)C1 (stereo unspecified)	-10%	.	26%	.	.	.
CCCCN1CC(c2nc3ccccc3n2CCCCOc2ccccc2C)CC1=O (stereo unspecified)	-21%	-68*	-20%	2%[46.1 µM]	-25%	?
CCCc1nn2c(=O)cc(COC(=O)c3cccc(NC(=O)COc4ccccc4C)c3)nc2s1	-8%[7.34 µM]	20	-8%[7.34 µM]	?	14µM*	.
N#Cc1ccc2c(c1)C[C@]1(c3ccsc3)Oc3c(c(=O)oc4ccccc34)[C@H]2O1	.	.	.	.	.	5%[14.2 µM]
Cc1ccc(C(=O)CCS(=O)(=O)c2ccc(Br)cc2)cc1	-8%	32	-8%	?	11%	15%[46.1 µM]
O=C(NCc1nnc2n1CCN(Cc1ccc(C(F)(F)F)cc1)CC2)c1cccc(F)c1	-5%	.	-16%	.	-12%	.

Screens: PubChem, National Center for Advancing Translational Sciences (NCATS)
